# This is one part of a sample in which hits are shown more often than they occur.
# Tg IFNy HTS: blocks Toxoplasma gondii growth in the presence of IFN-gamma | hit rate 3.8% among 69,000 | AID 1259416 | activity change, negative = inhibition, % (test concentration not listed) | Toxoplasma gondii growth in IFN-gamma-treated host cells; hits give low values; in the data active = activity change below about -70%, passing the limit was not always enough;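 also: host cells are HeLa cells infected with Toxoplasma gondii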
# An asterisk follows results filed as active; i = inactive; ! = a repeat was not active.
SMILES,Tg IFNy HTS
COc1ccc(C(=O)N2CCc3c([nH]c4ccccc34)C2c2cccnc2)cc1OC (stereo unspecified),70.0
CC(C)N1CCC(N2CCN(Cc3cccc4c3OCO4)CC2CCO)CC1 (stereo unspecified),5.4
COCCOC(=O)C(CC(=O)O)N1CCOCC1 (stereo unspecified),52.9
CNC(=O)[C@H]1C[C@@H]2CN(Cc3nccs3)C[C@@H]2N1C,13.5
FC(F)(F)c1cc(Cl)c2ncc(-c3ccc(Br)s3)nc2c1,19.3
CCOC(=O)c1cnc2c(-c3ccccc3)c(C(F)(F)F)sc2c1N1CCOCC1,-93.4*
COc1ccc(C(=O)N2C[C@H]3CCCN(Cc4cccc(OC)c4F)[C@H]3C2)cc1,86.3
CCOC(=O)N1c2ccc(C(C)C)cc2C=CC1C#N (stereo unspecified),204.1
CCn1c(C2CCN(C(=O)c3ccc4sc(C)nc4c3)CC2)n[nH]c1=O,0.6
CO[C@@H]1CN(C)C(=O)c2cc(NC(=O)Nc3c(C)noc3C)ccc2OC[C@H](C)NC[C@@H]1C,-75.5*
CCOC(=O)C1CCCCN1C(=O)c1cn(C)c2ccc(C)cc2c1=O (stereo unspecified),0.7
Cc1cccc(C)c1Oc1ncccc1CNC(=O)c1cccnn1,-15.5
Cn1ccn2ncc(C(=O)N3CC[C@@H](c4ccc5c(c4)OCO5)[C@H](O)C3)c12,1.7
CN1CCN(Cc2cnn(C)c2)CC2(CCCC(=O)N2)C1 (stereo unspecified),96.9
CC(=O)N1CCC2(CC1)CC(COCC1CC1)N(Cc1cccnc1)C2 (stereo unspecified),-2.3
Cc1cc(C)cc(NC(=O)N2CCC3(CC2)CC(=O)c2ccccc2O3)c1,71.7
Cc1cc(NC(=O)CN2C(=O)COc3ccccc32)ccc1Cl,-9.2
COc1ccc(S(=O)(=O)N2CCC3(CC2)Nc2cc(OC)ccc2-n2cccc23)cc1,17.7
CCc1ccc(-c2nccn2CCn2cccn2)nc1,12.7
COC(=O)c1ccc(C(=O)N2C[C@@H]3CCC4(NC(=O)c5cccnc5N4)[C@@H]3C2)cc1 (stereo partly specified),-5.2
Cc1ccc(S(=O)(=O)Cc2nc(-c3ccc(C(=O)NCc4cccnc4)cc3)oc2C)cc1,-113.4*!
CCOc1ccc(S(=O)(=O)n2ccnc2)cc1C,-48.9
COc1cccc(COC2CN(CCc3ccccc3)C(=O)CN(C(=O)c3cc(C)[nH]n3)C2)c1 (stereo unspecified),-6.0
COc1ccc(-c2ccc(C(=O)N(Cc3nccn3C)C3CC3)o2)cc1,12.0
Cc1ccc(S(=O)(=O)N(C)c2cncc(C(=O)NC3CCCCC3)c2)cc1,2.6
SMILES,Tg IFNy HTS
O=C(Cn1ncc2c(N3CCCC3)ncnc21)Nc1ccc(Oc2ccccc2)cc1,-59.6
CCN(CC)CCOC(=O)C(c1ccccc1)C1CCCCC1 (stereo unspecified),-77.4*!
c1cnc2c(c1)ccc1cccnc12,-96.2*
CCN(CC)c1ccc(NC(=S)NC(=O)c2ccc(OC)cc2)cc1,-9.7
CCc1ccn2c(C)c(-c3ccc(OC)c(OC)c3)cc2c1,19.0
CC(=O)c1ccc2c(c1)[C@@H]1C=CC[C@@H]1[C@H](c1cc3c(cc1Br)OCO3)N2,-75.3*
Cc1cccc(C(=O)Nc2ccc(-c3nc(Cn4cc(C)cn4)c(C)o3)cc2)c1,-87.1*
CCN1c2cc(C)ccc2-n2cccc2C12CCN(S(=O)(=O)c1ccc(C)cc1)CC2,-85.6*
Cc1oc(-c2ccc(Cl)cc2)nc1CN1CCCC(C(=O)NC2CCCCCC2)C1 (stereo unspecified),-99.0*
COC(=O)C1=C(C)NC(C)=C(C(=O)O[C@@H]2CCCN(Cc3ccccc3)C2)[C@@H]1c1cccc([N+](=O)[O-])c1,31.7
Cn1c(Br)nc2ccccc21,10.5
CC1(C)C2CC[C@]3(C)C(C(=O)C=C4[C@H]5C[C@@](C)(C(=O)O)CC[C@]5(C)CC[C@]43C)[C@@]2(C)CC[C@@H]1O (stereo partly specified),7.9
Cn1c2c(c3cc(-c4cccc5c4CCNC5)ccc31)CCCC2=O,-81.1*
CC(=O)Nc1cccc(-c2ccc(S(N)(=O)=O)s2)c1,-43.6
COc1ccc2c(c1)NC1(CCN(C(=O)Nc3ccc(Cl)cc3)CC1)c1cccn1-2,i
COc1cc(CNc2nc(-c3nnc(-c4ccc(C)cc4)o3)nc3ccccc23)cc(OC)c1OC,-45.7
Cc1nc(C2COCCN2Cc2c(C)noc2C)cs1 (stereo unspecified),3.0
CSc1scc(NS(=O)(=O)c2ccc(Cl)cc2)c1S(=O)(=O)C(C)C,-46.5
Cc1cccc(NC(=O)NCC(c2cccnc2)c2cn(C)c3ccccc23)c1 (stereo unspecified),217.7
C=CCn1c(=S)sc2c(N3CCN(c4ccccc4)CC3)ncnc21,-20.2
Cc1nc(C2CCCN2C(=O)Cn2cnc3ccccc32)ncc1C(=O)N1CCOCC1 (stereo unspecified),4.9
Cc1cc2cc3c(cc2n2c(=O)n(Cc4ccccn4)nc12)OCO3,-44.7
COc1ccc(-c2nc(Cn3ccn4nc(-c5ccccc5)cc4c3=O)c(C)o2)cc1,-28.5
CN(C)C(=O)N1CCO[C@@H]2[C@H]1CC[C@H]2OCCN1CCCC1,-3.0
Oc1[nH]c2ccccc2c1N=Nc1ccccc1,195.1
SMILES,Tg IFNy HTS
COc1ccc(S(=O)(=O)Nc2nnc(CC(C)C)s2)cc1,7.0
O=C(O)C1(c2cccc(F)c2)CCOCC1,-11.5
O=C(CCn1c(=O)oc2cc(Cl)ccc21)N(Cc1ccccn1)C1CCCCC1,-12.2
Cc1ccccc1CCC1CCCN(Cc2nnc(-c3cccnc3)o2)C1 (stereo unspecified),3.7
Cc1cccc(-c2nnc(-c3nc(NCCN4CCCC4)c4ccccc4n3)o2)c1,-90.4*
Cc1ccc2cc(C)c3nn(CCNC(=O)C4CSC(c5ccncc5)=N4)c(=O)n3c2c1 (stereo unspecified),-109.7*
Cc1ccc(C(=O)N2CCC3(CC3C(=O)NCc3ccncc3)C2)cc1C (stereo unspecified),72.6
Cc1cc(C(=O)NCC2COc3ccccc3O2)nn1C (stereo unspecified),41.9
Cc1ccc(C(=O)Nc2c(C(=O)NCc3cccnc3)[nH]c3ccc(C)cc23)cc1,12.3
COc1ccc(CNC(=O)Cn2ncc3c(N4CCC(C)CC4)ncnc32)cc1,-85.2*
CN(Cc1cnc(-c2ccccn2)nc1)Cc1cnn(-c2ccccc2)c1,4.1
C=CC[C@@H]1CC=C[C@@H](C)N1C(=O)CC(=O)Nc1cc(OC)ccc1OC,-9.6
Cn1cc(NC(=O)CN2CCc3onc(-c4ccc5c(c4)OCO5)c3C2)cn1,-17.4
CC1(C)CC(=O)c2cc(-c3ccccc3)n(CC(=O)O)c2C1,18.5
CO[C@@H]1CN(C)C(=O)c2cc(NC(C)=O)ccc2OC[C@H](C)N(Cc2ccncc2)C[C@H]1C,-65.7
CCOC(=O)C1(CC2CC(c3ccc(F)cc3)=NO2)CCCN(C(=O)c2ccccc2)C1 (stereo unspecified),-8.7
COc1cccc(S(=O)(=O)N2CCCCN3[C@H](CO)[C@H](c4ccc(C#CCC(C)C)cc4)[C@H]3C2)c1,-81.3*
C=CC(=O)Nc1cccc(Nc2nc(Nc3ccc(N4CCN(C(C)=O)CC4)cc3OC)ncc2C(F)(F)F)c1,1.8
Cc1cc(C(=O)NCc2ccc(-n3cncn3)cc2)n[nH]1,-4.8
O=C(NCCc1csc(-c2ccccc2)n1)C1CCN(S(=O)(=O)c2cccs2)CC1,-33.7
Cc1ccc2c(c1)cc(C(=O)NCCc1nc3cc(C)c(C)cc3[nH]1)n2C,6.5
COc1ccc(CCN(C)C2CCCN(c3ccnc(N)n3)C2)cc1OC (stereo unspecified),-2.4
O=C(COc1ccccc1)NCc1nc2ccccc2[nH]1,17.5
Cc1ccccc1-c1nc(CSc2nc3c(=O)[nH]cnc3n2CC2CCCO2)c(C)o1 (stereo unspecified),-12.3

# Assay outcomes (PubChem BioAssay)
